Beta cell apopt: beta cell apoptosis inhibition; INS-1E cytokine-induced death, ATP luminescence, 48 h; percent of positive-control rescue, neutral wells zero; protection from apoptosis, % (concentration not given with the values); actives 0.8% (n = 300,000); AID 435005;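 active = Every replicate reaches about 75%, or at least half do and their mean reaches it too, limit read from the data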;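 also: 0% = cytokine-treated negative control wells and 100% = positive control rescue; higher means more ATP so stronger rescue from cytokine killing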
Mdm2-MdmX inh: human Mdm2/MdmX binding inhibition; O15151+Q00987; SaOS-2 split-luciferase Mdm2/MdmX complementation, luminescence; inhibition, % at 8 µM; actives 3% (n = 330,000);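 active = inhibition of at least 50% at 8 µM in the primary screen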
Target sequence (O15151 whole entry, looked up): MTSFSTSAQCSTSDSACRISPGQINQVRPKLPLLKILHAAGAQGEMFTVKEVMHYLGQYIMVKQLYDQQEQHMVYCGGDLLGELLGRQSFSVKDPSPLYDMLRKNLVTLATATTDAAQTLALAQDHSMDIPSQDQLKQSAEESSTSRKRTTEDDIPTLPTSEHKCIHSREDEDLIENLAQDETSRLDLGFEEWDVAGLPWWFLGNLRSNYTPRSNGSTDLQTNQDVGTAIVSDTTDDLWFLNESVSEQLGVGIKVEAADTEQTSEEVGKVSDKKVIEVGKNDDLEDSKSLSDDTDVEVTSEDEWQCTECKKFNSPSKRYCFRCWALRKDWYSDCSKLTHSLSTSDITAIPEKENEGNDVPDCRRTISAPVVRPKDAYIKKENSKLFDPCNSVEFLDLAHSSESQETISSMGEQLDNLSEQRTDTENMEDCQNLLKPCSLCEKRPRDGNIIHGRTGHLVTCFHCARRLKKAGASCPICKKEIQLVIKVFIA
Target sequence (Q00987 whole entry, looked up): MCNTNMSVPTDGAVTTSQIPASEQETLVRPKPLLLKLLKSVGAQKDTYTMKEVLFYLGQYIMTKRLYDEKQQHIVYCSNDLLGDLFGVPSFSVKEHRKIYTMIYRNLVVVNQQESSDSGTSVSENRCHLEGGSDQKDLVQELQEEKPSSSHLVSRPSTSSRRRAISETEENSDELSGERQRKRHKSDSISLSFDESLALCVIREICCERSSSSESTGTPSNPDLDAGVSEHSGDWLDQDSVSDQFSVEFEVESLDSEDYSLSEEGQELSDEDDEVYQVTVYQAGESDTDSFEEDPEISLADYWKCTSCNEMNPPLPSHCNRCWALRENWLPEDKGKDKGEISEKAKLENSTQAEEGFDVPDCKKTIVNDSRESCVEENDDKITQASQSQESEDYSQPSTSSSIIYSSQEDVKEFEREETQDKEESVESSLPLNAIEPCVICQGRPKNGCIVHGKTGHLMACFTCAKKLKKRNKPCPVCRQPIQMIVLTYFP
GRIN3A LBD mod: modulators (binders) of human NR3A ligand-binding domain; Tm shift relative to glycine control, % at 25 µM; actives 2.5% (n = 340,000); NR3A LBD differential scanning fluorimetry, Tm shift; 0% = protein alone, 100% = glycine-bound protein; AID 1259313;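 active = melting temperature shift of at least 10% of the positive control shift, at one fixed dose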
MPTP inh: inhibitors of mitochondrial permeability transition pore | AID 602449 | isolated mouse mitochondria, Ca2+ swelling absorbance, 30 min | actives 1.4% (n = 360,000) | inhibition, % at 10 µM;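 active = inhibition of 50% or more, scaled per plate between neutral and stimulator controls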;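 also: 0% = DMSO wells given calcium and 100% = 1 mM EGTA wells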
CSC inhib: blocks cancer stem cells. cancer stem cell-like cells viability, luminescence. inhibition, % at 7.5 µM. actives 1.1% (n = 300,000); in the data active = inhibition above about 75%; tested in HMLE shEcad cells
SKKanGAS inh: SKKanGAS growth inhibition | S. pyogenes SKKanGAS, kanamycin growth, BacTiter-Glo, 6 h | inhibition, % at 7.5 µM | actives 1.3% (n = 300,000) | AID 1662;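 active = mean replicate score, as percent of positive control median, at least 50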;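 also: strain carries kanamycin resistance gene driven by streptokinase promoter and grows in 40 µg/ml kanamycin; loss of luminescence reflects streptokinase promoter inhibition or plain growth inhibition; 0% = median of DMSO wells and 100% = positive control at its reference dose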
Mdm2 MdmX conf: confirmation of human Mdm2/MdmX interaction inhibitors. Mdm2-MdmX binding, luminescent assay. actives 55% (n = 10,000). AID 489028. shares compounds with Mdm2-MdmX inh. inhibition, % at 8 µM; in the data active = inhibition above about 40%
FLuc counter: inhibits full-length luciferase, flagging false Mdm2/MdmX hits | actives 77% (n = 6,200) | SaOS-2 full-length luciferase counterscreen, luminescence | shares compounds with Mdm2-MdmX inh | AID 504607 | inhibition, % at 8 µM;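 active = mean inhibition at 8 µM reaching about 37%, which flags the compound as non-specific, limit read from the data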;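 also: p53-null SaOS-2 cells with luciferase driven by a doxycycline-inducible promoter; compound on cells about two nights before reading with doxycycline added after day one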
* marks the source's active call; other numbers are inactive results; x = no result shown. Compounds with a hit are over-represented: about 6.9% of the library has one in this group of screens.

SMILES	Beta cell apopt	Mdm2-MdmX inh	GRIN3A LBD mod	MPTP inh	CSC inhib	SKKanGAS inh	Mdm2 MdmX conf	FLuc counter
Cc1ccc(OCCNC(=O)c2cncc(Br)c2)cc1C	-12	60*	1	3	53	-3	48*	60*
COc1ccc(-c2oc(=O)c3cc(OC)c(OC)cc3c2C#CCCO)cc1	17	37	-4	1	x	x	x	x
NC(=O)c1sc2nc3c(c(-c4ccco4)c2c1N)CCC3	-51	77*	0	0	-13	-2	55*	25
Cc1ccc(-n2[nH]c(=O)c(-c3ccccn3)c2C)cc1	5	79*	1	2	-13	-26	81*	54*
COc1ccc2[nH]cc(CCNC(=O)Cc3ccc(Cl)cc3)c2c1	-7	-8	-6	2	-5	-5	x	x
NS(=O)(=O)c1ccc(CCNC(=O)c2ccncc2)cc1	12	10	-1	-1	23	10	x	x
COc1ccc([C@@H]2[C@@H]3C(=O)N(C(C)(C)C)C(=O)[C@@H]3[C@]3(Cc4ccccc4)C(=O)N(c4ccc(C(F)(F)F)cc4)C(=O)N23)cc1	2	85*	-4	0	5	9	90*	28
CCCCN1C(=O)C(CC(=O)NCc2ccco2)CC(C(=O)N2CCOCC2)=C1C (centres undefined)	x	x	x	-2	x	x	x	x
O=C(c1ccccn1)N1CCCC(N2CCN(c3ccccc3)CC2)C1 (centres undefined)	-4	-4	4	-3	-12	2	x	x
Cc1nccc(-c2cccc(N/N=C(\C#N)C(=O)c3ccccc3)c2)n1	31	44	0	34	24	18	x	x
O=C(O)c1ccc(-c2ccc(-c3ccccc3)cc2)s1	-2	-117	x	0	19	10	x	x
Cc1cc(C(=O)NNC(=O)Cc2ccc(Cl)cc2)c(C)o1	-2	8	-1	-2	-2	-11	x	x
CC1CCC(NC(=O)CC(NC(N)=O)c2ccccc2Cl)CC1 (centres undefined)	-5	-9	-1	0	3	1	x	x
O=C(NCc1ccccc1)Nc1cccn(Cc2c(F)cccc2Cl)c1=O	11	56*	4	-1	-23	8	43*	73*
COc1ccc(-c2cn(-c3ccccc3)c(=S)[nH]2)cc1OC	-5	94*	1	-1	-7	4	-45	x
CCOC(=O)C1(Cc2ccc(OC)cc2)CCN(C(=O)c2cc(C)nn2C)CC1	1	15	1	5	9	-13	x	x
Cc1ccc(Nc2nc(-c3cccnc3)nc3ccccc23)cc1	x	63*	-2	16	65	0	57*	57*
Cc1ccccc1-c1nc2cc(Cl)ccc2c(=O)o1	-1	52*	2	3	10	2	50*	76*
CCCN1CCN(CCCNC(=O)c2ccc3c(Cl)c4c(nc3c2)CCCC4)CC1	12	70*	0	-1	12	5	39	55*
C=CCn1c(=O)c2ccccc2n2c(SCC(=O)NCC)nnc12	1	-31	-1	0	-6	-8	x	x
COc1cc(OC)c2c(-c3cccc(-c4ccc(C#N)cc4)c3)cc(=O)oc2c1	x	43	-2	0	x	x	x	x
O=C(Nc1nnc(Cc2ccccc2)s1)c1ccccc1	-4	-3	-1	1	-1	2	x	x
COCC(=O)N1CCC(Oc2ccc(C(=O)NC(C)c3nccs3)cc2)CC1 (centres undefined)	-3	-1	0	-2	-19	-1	x	x
COc1cccc(/C=N/NC(=O)c2[nH]nc3c2CCc2ccccc2-3)c1	39	56*	26*	16	37	18	61*	44*
CNC(=O)N(C1=NCC(C)(C)S1)c1ccc(F)c(Cl)c1	3	55*	-4	-1	45	-1	34	82*
SMILES	Beta cell apopt	Mdm2-MdmX inh	GRIN3A LBD mod	MPTP inh	CSC inhib	SKKanGAS inh	Mdm2 MdmX conf	FLuc counter
Clc1ccc(-c2cnc3ccccc3n2)cc1	0	-111	5	0	-9	-5	x	x
COc1ccc(-n2c(SCC(=O)Nc3ncc(Cl)cc3Cl)nc3ccccc32)cc1	21	91*	x	x	44	26	74*	29
COCCCNc1nc(N)c([N+](=O)[O-])c(Nc2cc(OC)ccc2OC)n1	-8	70*	-1	4	-4	26	27	x
CC1CCCN(c2ncnc3c2cnn3-c2ccccc2)C1 (centres undefined)	6	52*	2	2	43	-7	52*	192*
O=c1[nH][nH]c(-c2ccccc2O)c1C(C[N+](=O)[O-])c1ccc(Br)cc1 (centres undefined)	3	54*	1	22	59	2	23	x
Cc1cc(NC(=O)COC(=O)c2c(Cl)cccc2Cl)no1	-4	88*	-1	0	x	x	59*	54*
CCCOC(=O)Nc1cc(OC)ccc1[N+](=O)[O-]	-3	0	1	-1	7	1	x	x
O=C(NCC1CCCO1)c1cc2c([nH]c3ccccc32)c(-c2cccc(Br)c2)n1 (centres undefined)	58	62*	2	-1	34	44	36	63*
COc1cc(NC(=O)COc2ccc(C)c(C)c2)ccc1NC(=O)c1ccco1	-2	14	7	0	4	11	x	x
CC(=O)Nc1ccc(/C=C/c2nc3ccccc3o2)cc1	x	-172	7	0	x	0	x	x
COCCn1c(-c2ccc(-c3ccccc3Cl)o2)nc2c1c(=O)[nH]c(=O)n2CC(C)C	6	59*	1	0	-2	6	-1	x
COC(=O)c1ccc(C(=O)NC(=S)Nc2nc3c(s2)CC(C)CC3)cc1 (centres undefined)	-9	-37	-1	3	-8	-7	x	x
On1c2c(c3c4nonc4ccc31)CCCC2	-9	17	x	x	-10	17	x	x
CSc1ccc(OCC(=O)Nc2ccc(N3CCOCC3)c(Cl)c2)cc1	x	17	-10	1	x	-3	x	x
O=C(COC(=O)C1COc2ccccc2O1)Nc1ccccc1OC(F)F (centres undefined)	-4	-27	2	-2	-28	x	x	x
Cc1cc(NC(=O)CSc2nnc3c(C)cc4cc(C)c(C)cc4n23)no1	0	78*	-1	0	1	-11	-7	x
O=C(Nc1ccc(-c2cn3c(n2)SCC3)cc1)c1ccco1	-10	-24	-11	0	3	-3	x	x
Cc1c(NC(=S)NC(=O)c2sc3ccccc3c2Cl)cccc1C(=O)O	-3	-30	2	-2	-6	16	x	x
COc1c(S(=O)(=O)N2CCN(C)CC2)ccc(Cl)c1Cl	x	-14	-1	0	-10	-1	x	x

Assay outcomes as filed in PubChem BioAssay.
